Experimental data published in PubChem BioAssay (NCATS).
Where “and” joins values, the source holds several entries; their conditions need not be identical. Equal entries are not always repeated. Inconclusive results are not listed. Calls of active or inactive are those of the source. Unless noted, calls come from the whole dose curve; as a rule, active = well fitted curve in either direction with a large enough effect (not every such curve was filed as active); inconclusive = small, poorly fitted or top-dose-only effect, or another doubt; inactive = flat fitted curve, though single readings scatter.

Assays:
[1] = AP1 Signaling Pathway (AID 357); settings: ME-180 AP-1-bla reporter, EGF-induced, beta-lactamase ratio, 5 h;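 note: ME-180 reporter cells stimulated with EGF at its EC50 level; % is set by controls: 0 for no effect and ±100 for the full control effect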
Method in brief: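 Titration-series screen for positive or negative modulators of EC50 EGF-induced signaling in ME-180 cells carrying an AP-1-driven beta-lactamase reporter. After 5 hours at 37 degrees Celsius, CCF4 460nm/530nm emission ratio gave %Activity; AC50 values derived.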

[2] = biological target: Cytochrome P450 1A2 (Homo sapiens) (UniProt P05177); assay: p450-cyp1a2 (AID 410; calls by dose curve; note: potency is the fitted concentration of half-maximal effect;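 for activity change, negative = inhibition: -100% = full effect of reference inhibitor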)
Method in brief: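 Human CYP1A2 (20nM) demethylated Luciferin-ME at its Km (100uM) in 100mM KPO4. After 10 min compound preincubation, NADPH regeneration ran the reaction 60 min at room temperature. Luciferin was read by luminescence, normalized to 57 uM furafylline.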

[3] = NFAT Signaling Pathway (AID 444); settings: Jurkat NFAT-bla M1, carbachol, beta-lactamase ratio, 5 h;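 note: carbachol stimulus at about its EC50 of 1 µM final; % is set by controls: 0 for no effect and ±100 for the full control effect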
Method in brief: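 Jurkat cells carrying an NFAT-driven β-lactamase reporter and co-transfected muscarinic M1 receptor were treated with compound plus carbachol (1 uM final, an EC50 level) for 5 h at 37 °C. CCF4 loading followed for 1 h at RT; 460/530 nm ratio gave %activity.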

[4] = Stat Signaling Pathway (AID 446); settings: ME-180 SIE beta-lactamase reporter, IL-6 stimulated, 5 h;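 note: ME-180 cervical cancer cells given 40 pM IL-6 alongside compound; SIE-controlled beta-lactamase reporter measured as 460/530 nm FRET emission ratio; % is set by controls: 0 for no effect and ±100 for the full control effect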
Method in brief: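 Reporter line: ME-180 cervical carcinoma, SIE-beta-lactamase. Treatment: compound with 40 pM IL-6, 5 hrs, 37 C, in low-serum OPTI-MEM with 10 mM HEPES pH 7.3. Detection: 460/530 nm fluorescence.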

[5] = biological target: Glucocorticoid receptor (Homo sapiens) (UniProt P04150); assay: GR-GFP Redistribution (AID 450;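 active = compounds whose dose series gives a full or clear partial fitted curve of increased nuclear translocation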; note: potency is the fitted concentration of half-maximal effect); settings: U2OS GR-GFP nuclear translocation, laser cytometry, 2 h
[6] = biological target: Glucocorticoid receptor (Homo sapiens) (UniProt P04150); assay: GR-EFC Redistribution (AID 451; calls by dose curve; note: potency is the fitted concentration of half-maximal effect); settings: CHO-K1 GR-EFC translocation, beta-gal luminescence, 2 h
Method in brief: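 CHO-K1 cells stably expressing nuclear-localized β-gal enzyme acceptor and GR fused C-terminally to the enzyme donor fragment; ligand-driven nuclear translocation restores β-gal by complementation. Compounds titrated up to 46 uM final, 2 h at 37 °C; luminescence read.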

[7] = biological target: 3',5'-cyclic-AMP phosphodiesterase 4B (Homo sapiens) (UniProt Q07343); assay: qHTS Assay for Inhibitors of PDE-IV (AID 607; active = well fitted activation curve with a large enough effect in the main read-out, with a control signal flat, not every such curve was filed as active; note: % of control where 0% means no effect)
Method in brief: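 Cell-based read-out of cAMP via a modified cyclic nucleotide-gated channel and membrane potential dye (535/590 nm) in HEK293 cells expressing PDE4 endogenously. Compounds tested up to 22.9 uM final; 100 uM RO 20-1724 reference.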

[8] = biological target: Pyruvate kinase (Leishmania mexicana) (UniProt Q27686); assay: qHTS Validation Assay for Inhibitors of Leishmania Mexicana Pyruvate Kinase (AID 945; active = well fitted curve in the direction sought with a large enough effect; an effect the other way counts as inactive or inconclusive;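 note: 0% = DMSO only neutral control wells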)
Method in brief: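 The enzyme is a highly purified E451W mutant of LmPYK used at 0.2 nM. It converts 0.5 mM PEP and 0.1 mM ADP over 1 h at room temperature; product ATP is quantified by luciferase luminescence relative to DMSO controls.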

[9] = biological target: Pyruvate kinase PKM (Homo sapiens) (UniProt P14618); assay: qHTS Assay for Activators of Human Muscle Pyruvate Kinase (AID 954; active = well fitted curve in the direction sought with a large enough effect, not every such curve was filed as active;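 note: 0% = uninhibited enzyme and -100% = no enzyme or full thiadiazolimine inhibition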)
Method in brief: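 Human PKM2 activity is measured as ATP generation, detected by luciferase-coupled luminescence. The enzyme (0.1 nM) acts on 0.5 mM PEP and 0.1 mM ADP for 1 h at ambient temperature; data are normalized to uninhibited and full-inhibition wells.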

[10] = qHTS Assay for Lipid Storage Modulators (AID 1519; calls by dose curve); settings: Drosophila S3 cells, BODIPY lipid droplet/cell ratio, laser cytometry, cells loaded with oleic acid
Method in brief: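 Cells seeded at 5,000 per well were treated with compounds over a concentration series and loaded with oleic acid (400 uM, as added). Lipid droplet fluorescence (488 nm excitation, 500-530 nm channel) was read by laser-scanning cytometry and normalized to 20 uM Triacsin C.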

[11] = biological target: Ubiquitin carboxyl-terminal hydrolase 1 (Homo sapiens) (UniProt O94782); assay: Inhibitors of USP1/UAF1: Pilot qHTS (AID 504865; active = well fitted curve in the direction sought with a large enough effect; an effect the other way counts as inactive or inconclusive;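 note: rhodamine fluorescence freed from ubiquitin-rhodamine substrate followed over time; top concentration of the series differs between compounds; % is set by controls: 0 for no effect and ±100 for the full control effect; nearly all actives have a fitted effect of over 35% in size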)
Method in brief: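 Kinetic fluorescence assay: 1nM USP1/UAF1, 15 min compound preincubation, then 150nM Ub-Rho; 480/540 nm.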

[12] = biological target: Mitogen-activated protein kinase 10 (Mus musculus) (UniProt Q61831); assay: JNK3 AlphaScreen Assay (AID 530);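 note: kinase came from lysate of stimulated human HepG2 cells; signal reports phosphorylation of biotinylated GST-cJun 1-79 at Ser73 with 10 µM ATP; % is set by controls: 0 for no effect and ±100 for the full control effect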
Method in brief: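 JNK3 came from HepG2 lysates pre-activated with IL-1beta and TNF-alpha and phosphorylated biotinylated GST-cJun (1-79) at 10 uM ATP, pH 7.6, room temperature. Compounds were titrated. AlphaScreen signal used anti-phospho-cJun (Ser73) antibody.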

[13] = biological target: ATP-dependent 6-phosphofructokinase (Trypanosoma brucei brucei) (UniProt O15648); assay: qHTS Assay to Find Inhibitors of T. brucei phosphofructokinase: hit validation (AID 492961; active = well fitted curve in the direction sought with a large enough effect; an effect the other way counts as inactive or inconclusive)
Method in brief: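 Reaction: 0.1 M triethanolamine pH 8.0, 5 mM MgCl2, F6P 0.5 mM, ATP 0.1 mM, PFK 1.25 nM, 45 min RT. Read-out: ADP-Glo luminescence. Analysis: concentration-response fits, classed by r2 and efficacy.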

[14] = biological target: Luciferin 4-monooxygenase (Photinus pyralis) (UniProt P08659); assay: Biochemical firefly luciferase enzyme assay for NPC (AID 624030; active = well fitted curve in the direction sought with a large enough effect; an effect the other way counts as inactive or inconclusive;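 note: purified P. pyralis luciferase at 10 nM with luciferin and ATP substrate; 0% = DMSO and -100% = full luciferase inhibition by PTC124 control; nearly all actives have a fitted effect of over 70% in size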)
Method in brief: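 Counter-screen for direct inhibition of the luciferase enzyme by approved-drug library compounds, run at 10 nM enzyme in 50 mM Tris acetate (final). Luminescence was read within 5 min of enzyme-buffer addition and normalized to PTC124 versus DMSO (0%).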

[15] = biological target: Guanine nucleotide-binding protein G(i) subunit alpha-1 (Homo sapiens) (UniProt P63096); assay: qHTS Assay for Inhibitors of RGS12 GoLoco Motif Activity (Green Fluorophore) (AID 879; active = well fitted curve in the direction sought with a large enough effect; an effect the other way counts as inactive or inconclusive;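 note: 0% = labeled peptide with Gαi1 and full inhibition = labeled peptide alone without protein; negative values mean loss of peptide binding seen as reduced polarization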)
Method in brief: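 Fluorescence polarization assay: 50 nM Gαi1 with 10 nM FITC-labeled RGS12 GoLoco peptide in 10 mM Tris pH 7.5, 150 mM NaCl, 0.1 mM GDP, 0.05% NP40, 10 min at room temperature with compound.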

[16] = measured here: cell count channel max response
[17] = measured here: lipid channel max response
[18] = at 7.69 µM (top of the series) unless noted

Sequence of 3',5'-cyclic-AMP phosphodiesterase 4B (Homo sapiens) (Q07343 whole entry, looked up): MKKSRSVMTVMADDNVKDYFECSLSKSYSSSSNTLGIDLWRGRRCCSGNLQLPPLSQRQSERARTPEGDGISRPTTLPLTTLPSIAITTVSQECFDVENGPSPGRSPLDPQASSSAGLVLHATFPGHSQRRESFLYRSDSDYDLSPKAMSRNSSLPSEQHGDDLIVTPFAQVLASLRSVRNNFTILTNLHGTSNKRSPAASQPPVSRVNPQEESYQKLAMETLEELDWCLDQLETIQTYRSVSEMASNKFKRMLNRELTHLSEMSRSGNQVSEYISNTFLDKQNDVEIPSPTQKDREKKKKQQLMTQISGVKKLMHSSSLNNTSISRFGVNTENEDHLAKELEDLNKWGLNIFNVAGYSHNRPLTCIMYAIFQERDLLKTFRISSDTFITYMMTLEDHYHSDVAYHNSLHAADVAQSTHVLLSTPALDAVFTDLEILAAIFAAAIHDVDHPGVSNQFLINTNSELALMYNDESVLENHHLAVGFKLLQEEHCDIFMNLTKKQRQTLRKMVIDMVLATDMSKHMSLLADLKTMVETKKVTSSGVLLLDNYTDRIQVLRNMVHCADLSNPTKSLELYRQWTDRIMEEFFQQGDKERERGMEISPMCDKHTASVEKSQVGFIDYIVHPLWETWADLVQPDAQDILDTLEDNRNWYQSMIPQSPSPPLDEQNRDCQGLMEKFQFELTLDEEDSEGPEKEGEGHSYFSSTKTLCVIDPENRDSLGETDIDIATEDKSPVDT
Sequence of Glucocorticoid receptor (Homo sapiens) (P04150 whole entry, looked up, the tested form may be a part): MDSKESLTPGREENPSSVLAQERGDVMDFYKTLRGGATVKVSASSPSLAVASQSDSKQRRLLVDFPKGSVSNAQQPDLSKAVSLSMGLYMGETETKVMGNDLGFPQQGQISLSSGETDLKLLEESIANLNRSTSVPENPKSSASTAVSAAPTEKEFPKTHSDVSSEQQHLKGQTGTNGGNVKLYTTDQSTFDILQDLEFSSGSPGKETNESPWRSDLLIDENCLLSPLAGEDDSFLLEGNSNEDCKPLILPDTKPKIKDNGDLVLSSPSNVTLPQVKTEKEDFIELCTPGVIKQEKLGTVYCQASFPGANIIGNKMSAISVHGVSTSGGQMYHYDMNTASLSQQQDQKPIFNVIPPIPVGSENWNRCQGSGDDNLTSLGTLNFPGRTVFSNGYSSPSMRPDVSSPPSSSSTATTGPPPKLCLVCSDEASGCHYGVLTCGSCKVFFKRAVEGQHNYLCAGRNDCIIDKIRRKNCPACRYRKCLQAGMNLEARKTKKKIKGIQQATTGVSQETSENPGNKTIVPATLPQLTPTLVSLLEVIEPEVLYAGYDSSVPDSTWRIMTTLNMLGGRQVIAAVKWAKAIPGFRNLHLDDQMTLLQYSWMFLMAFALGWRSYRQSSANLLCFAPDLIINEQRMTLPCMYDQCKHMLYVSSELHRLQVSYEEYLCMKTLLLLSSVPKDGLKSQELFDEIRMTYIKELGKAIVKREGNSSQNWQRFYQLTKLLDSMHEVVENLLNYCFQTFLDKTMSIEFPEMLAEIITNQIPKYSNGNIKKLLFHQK
Sequence of Cytochrome P450 1A2 (Homo sapiens) (P05177 whole entry, looked up): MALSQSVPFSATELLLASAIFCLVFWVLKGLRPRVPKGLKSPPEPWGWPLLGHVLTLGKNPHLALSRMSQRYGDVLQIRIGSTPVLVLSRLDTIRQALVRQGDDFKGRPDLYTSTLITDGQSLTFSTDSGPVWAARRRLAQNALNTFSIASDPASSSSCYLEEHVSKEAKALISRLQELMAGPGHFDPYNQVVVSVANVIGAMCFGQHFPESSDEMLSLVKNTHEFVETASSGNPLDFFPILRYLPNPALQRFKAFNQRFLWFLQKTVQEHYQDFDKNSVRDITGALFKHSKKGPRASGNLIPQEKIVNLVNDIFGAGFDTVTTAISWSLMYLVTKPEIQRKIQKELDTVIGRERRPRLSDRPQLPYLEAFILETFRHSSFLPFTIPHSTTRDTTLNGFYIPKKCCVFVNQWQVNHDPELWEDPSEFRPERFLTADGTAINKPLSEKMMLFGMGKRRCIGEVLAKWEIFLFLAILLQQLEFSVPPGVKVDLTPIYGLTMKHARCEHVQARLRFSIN
Sequence of Ubiquitin carboxyl-terminal hydrolase 1 (Homo sapiens) (O94782 whole entry, looked up): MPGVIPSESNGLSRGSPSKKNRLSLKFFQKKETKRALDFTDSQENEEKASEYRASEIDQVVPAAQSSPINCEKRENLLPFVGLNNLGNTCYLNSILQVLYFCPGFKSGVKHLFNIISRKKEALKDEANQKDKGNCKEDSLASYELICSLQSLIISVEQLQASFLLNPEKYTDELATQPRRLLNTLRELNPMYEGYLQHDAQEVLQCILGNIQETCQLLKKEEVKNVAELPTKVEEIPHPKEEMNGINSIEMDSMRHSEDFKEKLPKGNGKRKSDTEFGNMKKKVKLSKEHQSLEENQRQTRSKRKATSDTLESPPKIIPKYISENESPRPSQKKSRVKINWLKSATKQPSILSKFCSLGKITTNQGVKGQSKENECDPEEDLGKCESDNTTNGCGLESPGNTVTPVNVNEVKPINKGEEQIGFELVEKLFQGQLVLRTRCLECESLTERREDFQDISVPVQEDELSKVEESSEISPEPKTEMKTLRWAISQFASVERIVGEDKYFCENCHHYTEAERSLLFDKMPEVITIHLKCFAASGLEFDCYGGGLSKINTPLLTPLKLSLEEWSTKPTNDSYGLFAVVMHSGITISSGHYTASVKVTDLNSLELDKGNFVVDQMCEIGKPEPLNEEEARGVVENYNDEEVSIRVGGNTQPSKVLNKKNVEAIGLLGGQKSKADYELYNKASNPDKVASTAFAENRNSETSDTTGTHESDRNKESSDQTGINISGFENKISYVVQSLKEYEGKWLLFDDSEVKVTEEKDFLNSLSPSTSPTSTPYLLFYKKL
Sequence of Pyruvate kinase PKM (Homo sapiens) (P14618 whole entry, looked up): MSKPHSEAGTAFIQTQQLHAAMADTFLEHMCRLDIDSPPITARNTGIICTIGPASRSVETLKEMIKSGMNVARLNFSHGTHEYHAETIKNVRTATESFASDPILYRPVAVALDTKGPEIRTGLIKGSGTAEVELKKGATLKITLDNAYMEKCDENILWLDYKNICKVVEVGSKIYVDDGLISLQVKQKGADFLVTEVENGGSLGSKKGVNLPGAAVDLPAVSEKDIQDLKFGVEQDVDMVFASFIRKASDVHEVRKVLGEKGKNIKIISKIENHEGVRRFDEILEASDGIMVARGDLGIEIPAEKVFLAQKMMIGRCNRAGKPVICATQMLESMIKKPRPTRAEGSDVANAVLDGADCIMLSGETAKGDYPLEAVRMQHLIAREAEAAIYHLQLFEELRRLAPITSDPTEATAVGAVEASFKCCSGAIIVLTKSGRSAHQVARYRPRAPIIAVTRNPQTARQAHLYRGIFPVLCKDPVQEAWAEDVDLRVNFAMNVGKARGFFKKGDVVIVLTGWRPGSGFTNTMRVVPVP
Sequence of Pyruvate kinase (Leishmania mexicana) (Q27686 2-499 E452W): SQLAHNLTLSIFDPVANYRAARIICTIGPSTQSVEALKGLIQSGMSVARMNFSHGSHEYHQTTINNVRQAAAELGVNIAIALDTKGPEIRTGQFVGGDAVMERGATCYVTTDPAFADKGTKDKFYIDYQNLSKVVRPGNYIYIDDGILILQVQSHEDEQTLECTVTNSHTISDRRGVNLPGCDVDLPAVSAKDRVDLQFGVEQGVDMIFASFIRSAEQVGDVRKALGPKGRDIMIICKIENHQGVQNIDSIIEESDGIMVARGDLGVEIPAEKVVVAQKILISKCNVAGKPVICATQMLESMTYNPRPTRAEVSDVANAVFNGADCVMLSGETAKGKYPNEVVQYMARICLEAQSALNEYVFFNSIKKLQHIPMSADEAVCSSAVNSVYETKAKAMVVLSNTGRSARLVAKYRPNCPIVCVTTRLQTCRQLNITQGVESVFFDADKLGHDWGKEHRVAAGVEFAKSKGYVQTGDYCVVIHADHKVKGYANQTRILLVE
Sequence of Luciferin 4-monooxygenase (Photinus pyralis) (P08659 whole entry, looked up): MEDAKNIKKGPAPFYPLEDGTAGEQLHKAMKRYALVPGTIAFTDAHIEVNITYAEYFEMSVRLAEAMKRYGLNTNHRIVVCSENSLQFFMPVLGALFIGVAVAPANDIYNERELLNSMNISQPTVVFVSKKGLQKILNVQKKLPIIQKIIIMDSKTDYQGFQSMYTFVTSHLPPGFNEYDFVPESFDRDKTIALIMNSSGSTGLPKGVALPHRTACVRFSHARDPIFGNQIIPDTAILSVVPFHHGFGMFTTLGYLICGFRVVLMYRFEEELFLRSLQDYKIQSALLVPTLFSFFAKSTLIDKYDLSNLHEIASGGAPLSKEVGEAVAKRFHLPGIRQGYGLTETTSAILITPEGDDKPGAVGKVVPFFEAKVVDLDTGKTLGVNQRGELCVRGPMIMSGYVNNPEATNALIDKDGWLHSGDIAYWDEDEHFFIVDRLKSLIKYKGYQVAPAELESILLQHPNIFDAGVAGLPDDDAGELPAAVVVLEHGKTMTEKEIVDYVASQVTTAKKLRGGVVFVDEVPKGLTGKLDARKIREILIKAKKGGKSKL
Sequence of Guanine nucleotide-binding protein G(i) subunit alpha-1 (Homo sapiens) (P63096 whole entry, looked up): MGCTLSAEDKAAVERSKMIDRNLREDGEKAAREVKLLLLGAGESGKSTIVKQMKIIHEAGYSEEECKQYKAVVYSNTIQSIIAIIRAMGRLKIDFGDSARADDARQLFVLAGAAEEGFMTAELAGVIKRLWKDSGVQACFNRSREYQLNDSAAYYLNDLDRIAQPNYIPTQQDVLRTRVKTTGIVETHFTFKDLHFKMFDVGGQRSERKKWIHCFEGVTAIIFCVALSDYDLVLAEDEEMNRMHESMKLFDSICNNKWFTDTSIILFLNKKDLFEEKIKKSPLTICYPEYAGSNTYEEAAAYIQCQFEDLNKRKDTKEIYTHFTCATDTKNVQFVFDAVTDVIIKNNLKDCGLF

COc1ccc([C@H]2Sc3ccccc3N(CCN(C)C)C(=O)[C@H]2OC(C)=O)cc1
activity change, negative = inhibition ([1]; at 17.2 µM (top of the series)): -10.4% (inactive)
activity change, negative = inhibition ([1]; at 38 µM (top of the series)): -3.25% (inactive)
Potency [2]: inactive
activity change, negative = inhibition ([3]; at 17.2 µM (top of the series)): -5.79% (inactive)
activity change, negative = inhibition ([3]; at 38 µM (top of the series)): -3.5% (inactive)
activity, negative = inhibition ([4]; at 17.2 µM (top of the series)): -1.38% (inactive)
activity, negative = inhibition ([4]; at 38 µM (top of the series)): 7.22% (inactive)
Potency [5]: > 46 µM (inactive) and > 20.6 µM (inactive)
Potency [6]: > 46 µM (inactive) and > 20.6 µM (inactive)
Potency [7]: inactive
outcome [8]: inactive
outcome [9]: inactive
activity change, negative = inhibition ([10]; at 25.7 µM (top of the series)): -1.07% (inactive)
max response [10, 16]: 7.03%
max response [10, 17]: 9.95%
Potency [11]: inactive

Cc1cccc(CNc2ncnc3ccc(-c4cccc(NS(C)(=O)=O)c4)cc23)c1
activity change, negative = inhibition [3, 18]: 12.3% (inactive)
activity, negative = inhibition [4, 18]: -1.79% (inactive)
Potency [5]: > 46 µM (inactive)
Potency [6]: > 46 µM (inactive)
Potency [12]: inactive
Potency [7]: inactive
activity change, negative = inhibition ([10]; at 57.5 µM (top of the series)): -4.87% (inactive)
max response [10, 16]: -15.4%
max response [10, 17]: -18.6%

O=c1c(-c2cc(F)cc(F)c2)nc2cnc(Oc3ccccc3)nc2n1C[C@H]1CCCO1
activity change, negative = inhibition [3, 18]: -1.84% (inactive)
activity, negative = inhibition [4, 18]: -1.6% (inactive)
Potency [5]: > 9.22 µM (inactive)
Potency [6]: > 46 µM (inactive)
Potency [12]: inactive
Potency [7]: inactive
activity change, negative = inhibition ([10]; at 57.5 µM (top of the series)): -6.47% (inactive)
max response [10, 16]: 13.2%
max response [10, 17]: 10.1%

O=C(C1CCCCC1)N1CC(=O)N2CCc3ccccc3[C@@H]2C1
activity change, negative = inhibition ([1]; at 17.2 µM (top of the series)): 6.31% (inactive)
activity change, negative = inhibition ([1]; at 38 µM (top of the series)): -5.21% (inactive)
Potency [2]: 12.6 µM (active) and 10 µM (active)
activity change, negative = inhibition ([3]; at 17.2 µM (top of the series)): 3.18% (inactive)
activity change, negative = inhibition ([3]; at 38 µM (top of the series)): -8.74% (inactive)
activity, negative = inhibition ([4]; at 17.2 µM (top of the series)): -1.88% (inactive)
activity, negative = inhibition ([4]; at 38 µM (top of the series)): -0.96% (inactive)
Potency [5]: > 46 µM (inactive) and > 20.6 µM (inactive)
Potency [6]: > 46 µM (inactive) and > 20.6 µM (inactive)
Potency [12]: inactive
Potency [7]: inactive
activity change, negative = inhibition ([10]; at 25.7 µM (top of the series)): 1.99% (inactive)
max response [10, 16]: 3.5%
max response [10, 17]: 8.95%
outcome [13]: inactive
Potency [11]: inactive
outcome [14]: inactive

CC(=O)OCC1=C(C(=O)O)N2C(=O)[C@@H](NC(=O)Cc3cccs3)[C@@H]2SC1
activity change, negative = inhibition ([1]; at 17.2 µM (top of the series)): 7.41% (inactive)
activity change, negative = inhibition ([1]; at 38 µM (top of the series)): -2.48% (inactive)
Potency [2]: inactive
activity change, negative = inhibition ([3]; at 17.2 µM (top of the series)): -11.2% (inactive)
activity change, negative = inhibition ([3]; at 38 µM (top of the series)): 3.89% (inactive)
activity, negative = inhibition ([4]; at 17.2 µM (top of the series)): -1.09% (inactive)
activity, negative = inhibition ([4]; at 38 µM (top of the series)): -3.08% (inactive)
Potency [5]: > 46 µM (inactive) and > 20.6 µM (inactive)
Potency [6]: > 46 µM (inactive) and > 20.6 µM (inactive)
Potency [12]: inactive
Potency [7]: inactive
Potency [15]: inactive
outcome [8]: inactive
outcome [9]: inactive
activity change, negative = inhibition ([10]; at 25.7 µM (top of the series)): -1.63% (inactive)
max response [10, 16]: -17.3%
max response [10, 17]: -18.6%
